PLK1 PBD block – blocks phosphopeptide binding to human PLK1 polo-box domain. actives 2.8% (n = 360,000). Potency, µM, most hits filed as inhibitors. Plk1 PBD binding of FITC phosphopeptide, fluorescence polarization. P53350; further: series mostly up to about 57 µM; nearly all actives have a fitted effect of over 65% in size
GCN5L2 inh – inhibitors of human GCN5L2 histone acetyltransferase | actives 0.21% (n = 390,000) | AID 504327 | Potency, µM (titrated, usually from 58.9 µM), hits mostly inhibitors | Q92830 | GCN5L2 HAT assay, ThioGlo1 CoA-SH fluorescence
Target sequence (Q92830 whole entry, looked up): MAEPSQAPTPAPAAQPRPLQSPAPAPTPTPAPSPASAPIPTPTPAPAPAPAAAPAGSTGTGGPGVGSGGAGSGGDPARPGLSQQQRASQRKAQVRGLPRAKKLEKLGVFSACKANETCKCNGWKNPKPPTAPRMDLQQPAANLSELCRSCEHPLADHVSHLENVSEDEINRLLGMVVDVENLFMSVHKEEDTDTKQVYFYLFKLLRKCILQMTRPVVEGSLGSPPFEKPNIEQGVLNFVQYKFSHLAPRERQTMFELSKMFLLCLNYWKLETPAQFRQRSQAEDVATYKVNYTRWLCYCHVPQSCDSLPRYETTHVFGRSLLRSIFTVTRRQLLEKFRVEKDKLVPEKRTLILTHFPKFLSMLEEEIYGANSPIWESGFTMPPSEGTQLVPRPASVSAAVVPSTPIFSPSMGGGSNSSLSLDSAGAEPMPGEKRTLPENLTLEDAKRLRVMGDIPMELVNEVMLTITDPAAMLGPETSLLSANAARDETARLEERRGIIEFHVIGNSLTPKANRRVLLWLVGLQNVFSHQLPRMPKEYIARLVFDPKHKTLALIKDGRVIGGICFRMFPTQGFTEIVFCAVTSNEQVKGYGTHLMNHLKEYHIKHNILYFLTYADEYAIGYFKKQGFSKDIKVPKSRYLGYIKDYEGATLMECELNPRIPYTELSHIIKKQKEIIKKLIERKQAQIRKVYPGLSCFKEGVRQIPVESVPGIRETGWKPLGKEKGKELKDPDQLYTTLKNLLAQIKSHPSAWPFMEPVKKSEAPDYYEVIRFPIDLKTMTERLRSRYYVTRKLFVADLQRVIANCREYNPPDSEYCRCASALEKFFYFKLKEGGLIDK
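Fluorescence readout, Ex340nm/Em540nm: ThioGlo1 (50uM final) reacts with free CoA thiol released as 20nM GCN5L2 acetylates H3(1-25) peptide (75uM) using acetyl-CoA (70uM). Compound and enzyme sat 15 min beforehand; 20 min room-temperature reaction.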
PI4K2A inh – blocks human PI4K2A kinase activity; activity change, negative = inhibition, % at 76.9 µM; AID 1346378; purified PI4K2A, ADP-Glo luminescence, 1 h; hits give low values; actives 0.13% (n = 420,000); in the data active means activity change below about -50%; inconclusive means mostly about -30% to -49%
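Compounds are screened against recombinant PI4K2A using PI as substrate and ATP, the latter dispensed at 300 microM. Reactions run one hour at ambient temperature before ADP-Glo detection; full inhibition defined by wells lacking enzyme.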
VDR inhibitor – blocks the human vitamin D receptor; Potency, µM, actives largely listed as inhibitors; AID 504847; P11473; actives 0.93% (n = 400,000); VDR-SRC2-3 peptide fluorescence polarization, 2 h
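Compounds are added to VDR with labelled SRC2-3 coactivator peptide and held 2 h at room temperature. Inhibition of the VDR–peptide interaction is then read as a change in fluorescence polarization.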
GLS inhibitor – glutaminase GLS (human) inhibition | Potency, µM (doses to about 45.5 µM), hits mostly inhibitors | O94925 | actives 0.21% (n = 410,000) | GLS enzymatic activity, qHTS titration
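Coupled fluorescence readout: glutamate oxidase/HRP/Amplex Red detect glutamate formed by hKGA from L-glutamine (1 mM solution added). Buffer 45 mM KH2PO4 pH 8.2, 0.02% Tween-20; reads at t0 and 30 min RT.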
Large screens that a line does not name were inactive; ! = not active in a repeat. Sampled rows, rich in hits. Any-hit rate of the full collection: about 3.1%. Unless noted, the call rests on the fitted dose curve; in most records, active means well fitted curve in the direction sought with a large enough effect; inconclusive means small, poorly fitted or top-dose-only effect, or another doubt; inactive means no such curve, though single readings can be large; an effect the other way counts as inactive or inconclusive.

Cc1ccc(-c2cc(-c3nnc(SCC(=O)N4c5ccccc5Sc5ccc(Cl)cc54)n3N)[nH]n2)cc1	none (no result: PLK1 PBD block, GCN5L2 inh, VDR inhibitor, GLS inhibitor)
O=C(O)c1cccc(N2C(=O)/C(=C/c3ccc(SCc4ccc(Cl)cc4)o3)SC2=S)c1	PLK1 PBD block inconclusive, GCN5L2 inh 22µM, GLS inhibitor inconclusive
COc1cc(NC(=O)c2[nH]c(C)c(C(C)=O)c2C)c(OC)cc1Cl	none (no result: PLK1 PBD block, GCN5L2 inh, VDR inhibitor, GLS inhibitor)
CC(C)(C)c1ccc(-c2nnc3sc(-c4ccccn4)nn23)cc1	PLK1 PBD block 21µM, VDR inhibitor inconclusive
CC[C@@]1(O)C(=O)OCc2c1cc1n(c2=O)Cc2cc3c(CN(C)C)c(O)ccc3nc2-1	PLK1 PBD block 6µM, GCN5L2 inh inconclusive
COc1cccc(C(=O)COC(=O)C(C)N2C(=O)c3ccccc3C2=O)c1 (stereo unspecified)	none
Cc1ccc2c(c1)C(=O)C(=O)N2CCCOc1ccccc1C	PLK1 PBD block inconclusive, VDR inhibitor 40µM
COC(=O)C1=C(C)N(CCc2c[nH]c3ccccc23)C(=O)/C1=C\N(C)C	PLK1 PBD block 23.8µM, VDR inhibitor inconclusive
Cc1cc(C)c2c(=O)n(CC(=O)Nc3cccc(Cl)c3C)sc2n1	PLK1 PBD block 2.7µM, GCN5L2 inh inconclusive, VDR inhibitor 18µM, GLS inhibitor inconclusive
COc1ccc(NC(=O)CCS(=O)(=O)c2ccc3nc(C)sc3c2)cc1OC	none
COc1ccc(/C=C(\C#N)C(=O)c2cccn2C)cc1	none
NS(=O)(=O)c1cccc2c1c([N+](=O)[O-])cc1nc(O)c(O)nc12	VDR inhibitor 40µM!
O=C(O)c1ccccc1NS(=O)(=O)c1ccc(NNC(=S)Nc2ccc(OC(F)F)cc2)c([N+](=O)[O-])c1	PLK1 PBD block 11µM, GCN5L2 inh 22µM, VDR inhibitor inconclusive, GLS inhibitor inconclusive
CCCCCCCc1ccc(C2NC(=S)NC3=C2C(=O)c2ccccc23)cc1 (stereo unspecified)	PLK1 PBD block 21µM, VDR inhibitor inconclusive
O=C(N=C1SC2CS(=O)(=O)CC2N1c1ccccc1)C1CC1 (stereo unspecified)	none
Cn1c(NC(=O)c2ccccc2)nc(Cc2ccccc2)c1-c1ccccc1	none (no result: PLK1 PBD block, GCN5L2 inh, VDR inhibitor, GLS inhibitor)
CC(=O)OCOC(c1ccc2ccccc2c1)P(=O)(OCOC(C)=O)OCOC(C)=O (stereo unspecified)	none (no result: PLK1 PBD block, PI4K2A inh, GLS inhibitor)
COc1cc(C(=O)OCC2CC(c3ccccc3)=NO2)cc(OC)c1OC (stereo unspecified)	none
CCOc1ccc(-c2nnn(CCC#N)n2)cc1OC	PLK1 PBD block 19µM, VDR inhibitor inconclusive
CCOc1ccccc1CNC(=O)CN1C(=O)c2cccnc2Oc2ccc(C)cc21	none (no result: PLK1 PBD block)
CN1C(=O)/C(=C/c2ccc(-c3ccccc3[N+](=O)[O-])o2)SC1=Nc1ccc(Cl)c(C(=O)O)c1	PLK1 PBD block 27µM, VDR inhibitor inconclusive, GLS inhibitor inconclusive
COc1ccc(-c2nnc3sc(C4CCCCC4)nn23)cc1OC	none
CC(C)CN(CC(C)C)S(=O)(=O)N1CCC(C(=O)NCc2cccnc2)CC1	PLK1 PBD block 26.7µM
S=c1[nH]nc(Cn2nnc3ccccc32)n1-c1ccc(Cl)cc1	none
CC1(C)CCC(C)(C)c2cc(C(=O)Nc3ccc(C(=O)O)cc3)ccc21	GCN5L2 inh inconclusive, VDR inhibitor 79µM! (no result: PLK1 PBD block, PI4K2A inh, GLS inhibitor)
O=C(CC1C(=O)NCCN1CC1CCCCC1)NCc1cc(F)ccc1F (stereo unspecified)	PLK1 PBD block 3.8µM, VDR inhibitor inconclusive, GLS inhibitor inconclusive
c1cnc2nc(CSc3ncn[nH]3)cn2c1	none
Cc1ccc(-n2c(SCc3nc4ccccc4[nH]3)nnc2-c2ccccn2)cc1	none (no result: PLK1 PBD block, GCN5L2 inh, VDR inhibitor, GLS inhibitor)
C(=C\c1nc2ccccc2[nH]1)/c1ccccc1	PI4K2A inh -55
COC(=O)c1ccc(CSCc2ccc(C(=O)OC)o2)o1	none
Cc1ccc(S(=O)(=O)NC(=O)C2(C)CCN2C(=O)c2ccc(C(F)(F)F)nc2C)cc1 (stereo unspecified)	none (no result: GCN5L2 inh, VDR inhibitor)
COc1ccc(/C=C/C(=O)Nc2ccccc2)cc1OC	none
O=C(CN1CCOCC1)Nc1ccc2c(c1)OCO2	PLK1 PBD block 11µM
N#Cc1ccc(CS(=O)(=O)c2nnnn2-c2ccccc2)cc1	VDR inhibitor 45µM (no result: PLK1 PBD block, GCN5L2 inh, PI4K2A inh, GLS inhibitor)
Cc1ccccc1/C=N/Nc1nc2ccccc2c(=O)n1O	PLK1 PBD block 12µM
COc1cc(C=C2C(=O)c3ccccc3C2=O)ccc1O	none
O=C1C=C(NCc2ccccc2)c2ccccc2C1=O	PLK1 PBD block inconclusive, PI4K2A inh -64, VDR inhibitor 2µM
CSc1ccccc1-c1nnc(-c2ccccc2)o1	none
C/C(=N/NS(=O)(=O)c1ccc(C)cc1)c1cccc(NC(=O)c2cccc(Cl)c2)c1	none
CSC1=NSC2=NC(=O)/C(=C\c3coc4ccccc4c3=O)C(=N)N12	PLK1 PBD block 27µM, VDR inhibitor inconclusive
COc1ccc(NC(=S)NC(=O)c2ccccc2Cl)cc1	PLK1 PBD block 26.7µM
COc1ccc(-c2nn3c(-c4cc(-c5ccccc5)n[nH]4)nnc3s2)cc1OC	none (no result: PLK1 PBD block, GCN5L2 inh, PI4K2A inh, GLS inhibitor)
O=C(O)c1cc(N2C(=O)C=CC2=O)cc(N2C(=O)C=CC2=O)c1	PLK1 PBD block 2.7µM, VDR inhibitor inconclusive, GLS inhibitor inconclusive (no result: GCN5L2 inh)
COc1cc(NC(=O)C2CCN(S(=O)(=O)c3c(C)noc3/C=C/c3ccccc3F)CC2)cc(OC)c1OC	none (no result: PLK1 PBD block)
Cn1cc(/C=N/NC(=O)c2cc3cc(Br)ccc3o2)c2ccccc21	none
COc1ccc(NC(=O)C(C/C=C(/C)Cl)C(C)=O)cc1 (stereo unspecified)	PLK1 PBD block 3.8µM, GLS inhibitor inconclusive
Cc1oc(-c2ccccc2)nc1CCC(=O)c1ccc(CC2SC(=O)NC2=O)cc1 (stereo unspecified)	none (no result: PLK1 PBD block, GCN5L2 inh, VDR inhibitor, GLS inhibitor)
Cc1cccc(C)c1N=C1NN=C(c2ccccc2F)CS1	none
N#CC(=Cc1ccc(-c2ccccc2)cc1)C(=O)c1ccccc1	PLK1 PBD block 1.5µM (no result: GCN5L2 inh, VDR inhibitor)
O=C(O)CCC(=O)Nc1ccc(NC(=O)c2ccc(Cl)cc2Cl)c(Cl)c1	PLK1 PBD block 21µM
CCC(=O)Nc1ccc(Cl)c(NC(=S)NC(=O)COc2ccccc2)c1	PLK1 PBD block 27µM
COc1ccc(C=C2SC(=O)NC2=O)cc1OC	none (no result: GCN5L2 inh)
CCSC1=C(C#N)C2(CCCC2)C(C#N)=C(N)N1	PLK1 PBD block 3µM, GLS inhibitor inconclusive
CC[C@@H](CCC(=O)N(c1ccccc1)c1ccccc1)c1ccc(C)cc1	none (no result: PLK1 PBD block, GCN5L2 inh, VDR inhibitor, GLS inhibitor)
O=C(Nc1ccc2ccccc2c1)NC1CCCCN(Cc2cccc(Cl)c2)C1=O (stereo unspecified)	none (no result: PLK1 PBD block, GCN5L2 inh, VDR inhibitor, GLS inhibitor)
CN1/C(=C/c2cccc[n+]2CCO)Sc2ccccc21	none
COCc1cn(-c2ccc3c(c2)[C@@]2(CC(=O)N(C)C2c2ccccc2)C(=O)N3CC(C)C)nn1 (stereo partly specified)	none (no result: PLK1 PBD block, GCN5L2 inh, VDR inhibitor, GLS inhibitor)
Cc1cccc(-n2ccnc2SCC(=O)Nc2nccs2)c1C	PLK1 PBD block 26.7µM
Cc1ccc(N2CCn3c2nc2c3c(=O)n(CCCc3ccccc3)c(=O)n2C)cc1	none (no result: PLK1 PBD block)
